Results reported in the supplement of paper PMC11732987, “Enantioselective OTUD7B fragment discovery through chemoproteomics screening and high-throughput optimisation” (Communications Chemistry, 2025).

Tests used:
Assay in all cases: log2 ratio of Biotin-Ahx-Ub-VS probe labelling (fragment/DMSO); higher = less target engagement (more negative = stronger competition), active = hit call of the paper (q ≤ 0.05, log2 ratio ≤ -1)
Settings in all cases: compound concentration: 200 uM; treatment time: 3 h
USP34 = USP34 (UniProt Q70CQ2)
In short: (§1)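 Labelling with Biotin-Ahx-Ub-VS (0.5 µM final, 1 h) followed a 3 h triplicate treatment of HEK293T lysate (495 µg per sample, Tris/CHAPS/IGEPAL buffer with protease inhibitors) with fragment at 200 µM or vehicle. Labelled DUBs were NeutrAvidin-enriched, digested with LysC and trypsin, and run by diaPASEF LC-MS/MS. The values, average log2 fragment/vehicle ratios by unpaired t-test, come from global-median-normalised Spectronaut label-free quantities. Proteins with ≥2 unique peptides were used.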

USP36 = target: T1, USP36 (UniProt Q9P275)
T1 sequence (whole entry): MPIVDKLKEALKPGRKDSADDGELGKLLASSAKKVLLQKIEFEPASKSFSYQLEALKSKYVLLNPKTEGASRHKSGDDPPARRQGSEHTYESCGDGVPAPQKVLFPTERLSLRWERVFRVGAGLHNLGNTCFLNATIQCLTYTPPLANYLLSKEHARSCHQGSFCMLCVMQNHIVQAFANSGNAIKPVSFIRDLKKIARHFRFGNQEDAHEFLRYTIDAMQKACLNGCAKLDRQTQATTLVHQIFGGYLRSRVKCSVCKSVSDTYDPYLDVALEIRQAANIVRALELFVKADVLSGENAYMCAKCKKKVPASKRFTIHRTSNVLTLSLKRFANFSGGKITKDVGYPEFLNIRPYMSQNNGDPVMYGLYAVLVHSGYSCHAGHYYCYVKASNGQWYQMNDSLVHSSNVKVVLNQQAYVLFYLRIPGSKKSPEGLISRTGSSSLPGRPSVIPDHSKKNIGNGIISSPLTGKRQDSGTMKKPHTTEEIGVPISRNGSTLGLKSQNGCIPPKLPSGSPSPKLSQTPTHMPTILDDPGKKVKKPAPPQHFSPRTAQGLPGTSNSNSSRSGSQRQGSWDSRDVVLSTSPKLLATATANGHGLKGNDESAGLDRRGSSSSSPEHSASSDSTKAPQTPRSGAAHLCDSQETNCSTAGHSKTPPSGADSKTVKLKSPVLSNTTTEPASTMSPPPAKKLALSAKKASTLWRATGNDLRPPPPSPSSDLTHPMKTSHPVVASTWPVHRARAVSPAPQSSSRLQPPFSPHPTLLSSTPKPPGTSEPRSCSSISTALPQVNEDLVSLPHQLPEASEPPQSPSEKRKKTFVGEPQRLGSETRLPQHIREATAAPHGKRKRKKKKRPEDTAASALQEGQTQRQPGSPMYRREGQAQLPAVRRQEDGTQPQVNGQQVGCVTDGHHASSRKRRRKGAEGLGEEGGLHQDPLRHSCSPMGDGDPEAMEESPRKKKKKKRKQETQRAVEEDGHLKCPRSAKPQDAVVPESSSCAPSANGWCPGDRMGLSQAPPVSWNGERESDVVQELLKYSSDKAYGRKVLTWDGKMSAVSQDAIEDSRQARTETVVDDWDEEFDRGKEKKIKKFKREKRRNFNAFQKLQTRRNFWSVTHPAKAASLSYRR
In short: as §1

USP38 = target: T2, USP38 (UniProt Q8NB14)
T2 sequence (whole entry): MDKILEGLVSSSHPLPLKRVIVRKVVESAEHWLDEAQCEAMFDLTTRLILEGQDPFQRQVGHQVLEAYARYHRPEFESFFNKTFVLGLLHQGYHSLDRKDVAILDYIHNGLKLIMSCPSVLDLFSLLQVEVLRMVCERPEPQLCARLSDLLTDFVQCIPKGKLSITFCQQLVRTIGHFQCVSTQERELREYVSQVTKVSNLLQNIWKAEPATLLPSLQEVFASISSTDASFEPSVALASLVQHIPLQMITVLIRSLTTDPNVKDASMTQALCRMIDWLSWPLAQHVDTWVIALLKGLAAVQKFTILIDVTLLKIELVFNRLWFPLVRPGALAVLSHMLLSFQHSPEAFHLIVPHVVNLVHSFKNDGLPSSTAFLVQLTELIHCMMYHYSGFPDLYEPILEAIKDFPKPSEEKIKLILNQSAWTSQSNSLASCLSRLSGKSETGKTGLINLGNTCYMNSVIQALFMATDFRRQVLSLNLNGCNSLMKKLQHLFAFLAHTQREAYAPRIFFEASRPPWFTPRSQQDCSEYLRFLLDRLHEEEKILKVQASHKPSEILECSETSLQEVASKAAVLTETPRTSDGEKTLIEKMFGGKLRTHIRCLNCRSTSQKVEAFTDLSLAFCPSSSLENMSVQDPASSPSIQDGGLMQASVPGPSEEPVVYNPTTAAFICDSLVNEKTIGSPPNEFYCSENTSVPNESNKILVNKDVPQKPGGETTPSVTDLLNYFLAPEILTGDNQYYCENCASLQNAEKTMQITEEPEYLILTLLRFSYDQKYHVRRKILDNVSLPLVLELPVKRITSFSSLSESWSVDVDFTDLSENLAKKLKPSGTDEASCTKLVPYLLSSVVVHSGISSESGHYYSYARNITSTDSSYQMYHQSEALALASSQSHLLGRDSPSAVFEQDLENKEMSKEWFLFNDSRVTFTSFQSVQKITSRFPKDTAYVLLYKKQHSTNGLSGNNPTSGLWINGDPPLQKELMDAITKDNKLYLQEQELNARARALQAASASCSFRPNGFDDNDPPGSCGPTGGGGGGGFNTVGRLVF
In short: as §1

USP39 = target: T3, USP39 (UniProt Q53GS9)
T3 sequence (whole entry): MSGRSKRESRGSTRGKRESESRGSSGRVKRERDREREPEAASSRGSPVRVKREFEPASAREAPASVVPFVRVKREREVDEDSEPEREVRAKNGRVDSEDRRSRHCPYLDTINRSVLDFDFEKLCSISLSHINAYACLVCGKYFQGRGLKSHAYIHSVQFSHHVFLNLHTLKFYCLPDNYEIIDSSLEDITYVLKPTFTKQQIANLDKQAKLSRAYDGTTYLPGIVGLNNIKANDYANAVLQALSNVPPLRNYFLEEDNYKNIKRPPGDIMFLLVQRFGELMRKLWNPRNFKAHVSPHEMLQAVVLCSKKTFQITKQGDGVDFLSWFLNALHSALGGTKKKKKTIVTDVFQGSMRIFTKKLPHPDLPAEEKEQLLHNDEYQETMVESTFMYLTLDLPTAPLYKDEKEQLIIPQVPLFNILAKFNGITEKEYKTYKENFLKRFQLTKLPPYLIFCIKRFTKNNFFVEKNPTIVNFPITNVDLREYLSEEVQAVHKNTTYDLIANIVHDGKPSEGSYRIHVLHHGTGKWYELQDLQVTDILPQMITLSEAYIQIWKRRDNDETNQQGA
In short: as §1

USP4 = target: T4, USP4 (UniProt Q13107)
T4 sequence (whole entry): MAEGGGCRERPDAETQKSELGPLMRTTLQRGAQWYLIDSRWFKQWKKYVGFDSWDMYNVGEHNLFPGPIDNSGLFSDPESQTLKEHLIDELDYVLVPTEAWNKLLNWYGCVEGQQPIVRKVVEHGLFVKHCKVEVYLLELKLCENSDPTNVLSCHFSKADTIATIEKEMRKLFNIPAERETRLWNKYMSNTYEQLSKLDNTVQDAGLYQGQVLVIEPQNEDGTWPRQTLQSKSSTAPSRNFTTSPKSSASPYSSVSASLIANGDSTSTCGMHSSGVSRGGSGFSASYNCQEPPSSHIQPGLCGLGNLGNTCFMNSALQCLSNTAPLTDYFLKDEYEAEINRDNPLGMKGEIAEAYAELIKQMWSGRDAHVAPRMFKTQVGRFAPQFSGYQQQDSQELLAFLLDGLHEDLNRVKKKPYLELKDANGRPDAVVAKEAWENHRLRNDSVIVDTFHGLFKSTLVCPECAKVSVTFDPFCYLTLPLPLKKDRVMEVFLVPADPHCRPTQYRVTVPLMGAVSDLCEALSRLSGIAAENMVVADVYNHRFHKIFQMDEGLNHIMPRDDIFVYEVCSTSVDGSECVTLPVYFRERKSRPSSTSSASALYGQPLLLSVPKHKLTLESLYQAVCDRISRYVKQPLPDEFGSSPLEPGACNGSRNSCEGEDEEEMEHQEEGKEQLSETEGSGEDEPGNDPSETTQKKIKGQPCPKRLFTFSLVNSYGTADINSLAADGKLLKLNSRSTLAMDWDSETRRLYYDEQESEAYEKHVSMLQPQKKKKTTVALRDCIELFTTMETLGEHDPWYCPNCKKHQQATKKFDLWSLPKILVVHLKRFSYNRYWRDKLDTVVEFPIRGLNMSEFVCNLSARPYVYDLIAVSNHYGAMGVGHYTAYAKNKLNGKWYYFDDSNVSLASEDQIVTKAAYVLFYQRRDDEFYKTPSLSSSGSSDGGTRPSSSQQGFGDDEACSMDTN
In short: as §1

Measured: log2 ratio of Biotin-Ahx-Ub-VS probe labelling

Chain of USP34 (Q70CQ2 whole entry, the tested form may be a part): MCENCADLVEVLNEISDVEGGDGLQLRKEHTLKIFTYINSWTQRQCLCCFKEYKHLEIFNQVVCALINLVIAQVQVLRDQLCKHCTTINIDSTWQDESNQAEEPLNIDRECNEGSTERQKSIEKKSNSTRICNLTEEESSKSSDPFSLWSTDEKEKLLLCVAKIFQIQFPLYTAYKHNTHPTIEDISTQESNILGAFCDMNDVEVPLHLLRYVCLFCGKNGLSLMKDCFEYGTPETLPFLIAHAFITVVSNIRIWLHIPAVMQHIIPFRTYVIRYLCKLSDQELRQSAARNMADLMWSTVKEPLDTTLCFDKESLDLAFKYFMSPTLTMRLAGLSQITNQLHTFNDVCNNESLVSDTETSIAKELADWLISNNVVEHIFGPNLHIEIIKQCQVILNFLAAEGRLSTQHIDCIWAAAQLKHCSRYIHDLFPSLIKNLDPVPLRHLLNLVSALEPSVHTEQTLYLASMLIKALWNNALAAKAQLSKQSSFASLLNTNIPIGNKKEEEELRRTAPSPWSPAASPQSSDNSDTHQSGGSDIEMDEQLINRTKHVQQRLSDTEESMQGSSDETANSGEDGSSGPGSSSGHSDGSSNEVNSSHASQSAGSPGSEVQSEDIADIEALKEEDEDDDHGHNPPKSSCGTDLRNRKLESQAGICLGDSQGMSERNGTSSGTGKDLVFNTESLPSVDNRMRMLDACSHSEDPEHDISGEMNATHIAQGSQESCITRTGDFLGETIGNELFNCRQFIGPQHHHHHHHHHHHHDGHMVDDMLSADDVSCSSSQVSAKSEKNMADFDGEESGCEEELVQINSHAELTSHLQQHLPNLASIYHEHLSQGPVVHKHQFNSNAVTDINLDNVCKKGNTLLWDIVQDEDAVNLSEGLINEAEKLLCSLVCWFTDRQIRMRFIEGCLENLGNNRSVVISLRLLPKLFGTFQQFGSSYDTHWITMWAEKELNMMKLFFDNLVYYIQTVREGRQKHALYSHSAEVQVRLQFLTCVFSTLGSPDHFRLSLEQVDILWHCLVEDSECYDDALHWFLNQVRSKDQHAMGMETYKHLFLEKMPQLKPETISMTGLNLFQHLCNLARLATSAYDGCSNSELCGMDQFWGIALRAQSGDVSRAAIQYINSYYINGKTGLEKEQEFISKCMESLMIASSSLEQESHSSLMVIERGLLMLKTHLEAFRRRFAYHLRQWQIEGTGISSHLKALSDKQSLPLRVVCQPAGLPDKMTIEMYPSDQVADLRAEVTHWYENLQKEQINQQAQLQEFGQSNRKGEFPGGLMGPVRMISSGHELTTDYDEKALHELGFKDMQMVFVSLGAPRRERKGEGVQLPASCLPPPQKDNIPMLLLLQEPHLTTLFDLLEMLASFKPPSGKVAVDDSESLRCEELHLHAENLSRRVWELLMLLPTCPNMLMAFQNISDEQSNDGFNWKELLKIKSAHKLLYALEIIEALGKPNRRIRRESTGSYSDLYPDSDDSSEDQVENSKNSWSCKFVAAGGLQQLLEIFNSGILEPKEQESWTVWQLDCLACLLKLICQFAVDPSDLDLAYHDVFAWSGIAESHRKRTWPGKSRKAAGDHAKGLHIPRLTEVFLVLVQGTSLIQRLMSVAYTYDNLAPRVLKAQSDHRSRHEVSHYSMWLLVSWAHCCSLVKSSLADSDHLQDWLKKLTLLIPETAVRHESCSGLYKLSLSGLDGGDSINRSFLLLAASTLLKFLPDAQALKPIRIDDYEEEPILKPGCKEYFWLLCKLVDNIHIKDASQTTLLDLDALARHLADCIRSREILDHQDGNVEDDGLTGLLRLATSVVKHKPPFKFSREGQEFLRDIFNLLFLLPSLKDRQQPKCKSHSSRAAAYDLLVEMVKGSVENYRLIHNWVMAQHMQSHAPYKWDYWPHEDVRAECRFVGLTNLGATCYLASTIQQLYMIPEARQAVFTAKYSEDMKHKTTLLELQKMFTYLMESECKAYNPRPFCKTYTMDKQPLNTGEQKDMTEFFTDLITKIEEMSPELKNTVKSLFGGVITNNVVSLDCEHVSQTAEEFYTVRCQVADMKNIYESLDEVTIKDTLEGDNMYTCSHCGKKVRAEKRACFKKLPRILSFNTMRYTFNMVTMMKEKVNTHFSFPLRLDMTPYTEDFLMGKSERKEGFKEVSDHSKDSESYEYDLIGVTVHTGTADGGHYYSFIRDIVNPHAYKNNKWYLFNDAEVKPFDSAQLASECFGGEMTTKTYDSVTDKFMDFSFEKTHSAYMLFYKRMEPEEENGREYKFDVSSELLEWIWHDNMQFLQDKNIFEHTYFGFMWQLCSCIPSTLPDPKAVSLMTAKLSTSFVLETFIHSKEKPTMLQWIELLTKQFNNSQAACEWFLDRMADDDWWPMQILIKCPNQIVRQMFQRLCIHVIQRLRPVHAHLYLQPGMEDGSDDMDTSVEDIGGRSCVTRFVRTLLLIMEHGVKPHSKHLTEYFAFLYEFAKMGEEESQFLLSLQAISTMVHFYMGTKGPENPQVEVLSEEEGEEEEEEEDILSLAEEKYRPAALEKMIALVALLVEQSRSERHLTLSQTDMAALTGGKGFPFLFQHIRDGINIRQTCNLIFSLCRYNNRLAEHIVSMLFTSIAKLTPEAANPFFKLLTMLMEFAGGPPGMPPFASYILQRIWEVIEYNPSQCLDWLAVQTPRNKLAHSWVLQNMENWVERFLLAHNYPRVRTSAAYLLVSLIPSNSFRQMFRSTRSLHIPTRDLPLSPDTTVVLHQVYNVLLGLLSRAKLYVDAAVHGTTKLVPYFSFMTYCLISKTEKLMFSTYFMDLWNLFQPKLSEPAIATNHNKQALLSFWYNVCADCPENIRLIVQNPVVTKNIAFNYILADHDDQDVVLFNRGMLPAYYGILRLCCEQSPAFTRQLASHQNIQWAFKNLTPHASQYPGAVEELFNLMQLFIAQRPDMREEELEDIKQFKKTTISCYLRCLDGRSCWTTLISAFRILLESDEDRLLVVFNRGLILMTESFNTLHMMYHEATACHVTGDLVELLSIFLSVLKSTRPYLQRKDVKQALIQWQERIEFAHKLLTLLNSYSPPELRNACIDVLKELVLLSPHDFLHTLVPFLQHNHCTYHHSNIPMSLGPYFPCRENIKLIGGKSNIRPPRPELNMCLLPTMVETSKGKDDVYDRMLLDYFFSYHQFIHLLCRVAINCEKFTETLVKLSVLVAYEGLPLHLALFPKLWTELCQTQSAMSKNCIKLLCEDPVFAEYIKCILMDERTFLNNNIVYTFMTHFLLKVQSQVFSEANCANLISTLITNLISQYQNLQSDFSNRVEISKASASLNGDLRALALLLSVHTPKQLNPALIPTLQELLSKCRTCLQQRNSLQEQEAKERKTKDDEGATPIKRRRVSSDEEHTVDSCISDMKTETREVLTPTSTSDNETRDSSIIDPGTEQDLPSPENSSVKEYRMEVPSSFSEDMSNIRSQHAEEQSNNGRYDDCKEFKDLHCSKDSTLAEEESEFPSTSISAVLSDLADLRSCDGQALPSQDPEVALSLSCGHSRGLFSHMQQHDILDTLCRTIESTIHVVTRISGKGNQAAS

O=C(CCl)Nc1cc(Cl)ccc1C(=O)O
inactive: USP34 0.243 | USP36 0.209 | USP38 0.105 | USP39 0.562 | USP4 0.12
